Our source for the growth values is PubChem BioAssay (NCI).

Where “and” joins values, the source holds several entries; their conditions need not be identical. Equal values may be shown once. Compounds without any hit were thinned out: in the full panel of roughly 83,000, 20% have a hit.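 Plates (96-well) were seeded with cells, treated with compound at one concentration, and incubated for 48 hours before percent growth was determined.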 Calls of active or inactive are those of the source. How the source made its calls: active means growth percent below 10; inactive means the rest.

This assay concerns U251 CNS. The experiment in a line: NCI-60 one-dose screen, 48 h (100 = growth as untreated, 0 = no growth, -100 = all killed). The following applies: 10 µM unless noted.
Take `Cc1cc(Br)ccc1-n1cc(C#N)c(N)c1C(=O)c1ccc(Br)cc1`: the growth is 99.9% (inactive).

Regarding `CCCCCCN1C=C/C(=C\C(=O)n2ccc3ccccc32)c2ccccc21`, the growth was 46.9% (inactive).

Consider `Cc1ccc(CSC2=C(Cl)CN(c3ccc(Cl)cc3)C2=O)cc1`, for which the growth was 101% (inactive).

In the case of `Clc1ccc(CSc2nnc(-c3ccc(Cl)cc3)n2-c2ccccc2)cc1`, the growth is 81.2% (inactive).

As for `NS(=O)(=O)c1ccc(CCn2c(-c3ccc(C(=O)O)cc3)nc(-c3ccccc3)c2-c2ccccc2)cc1`, the growth was 110% (inactive).

For `CC(=C(c1ccc(OCCCN(C)C)cc1)c1ccc(OCCCN(C)C)cc1)c1ccc(Cl)cc1`, the growth is 92.1% (inactive).

For the molecule `CC[C@]12CC(C(=O)OC)=C3Nc4ccccc4[C@@]34CCN(C14)[C@@H]1c3cc4c(cc3O[C@@H]1[C@H]2O)NC1=C(C(=O)OC)C[C@@]2(CC)C3N(CC[C@@]143)C[C@H]1O[C@H]12` (stereo partly drawn), the growth is 19.2% (inactive).

With `Cc1ccc(-c2csc(N/N=C/c3cccs3)n2)cc1`, the growth is 85.8% (inactive).

Consider `CN1CCC[C@]2(C)[C@H]3CC[C@@H]4[C@@H]5[C@H]6OC[C@@]5(CCC6(C)C)CC[C@@]4(C)[C@]3(C)CC[C@H]2C1(C)C`, for which the growth was 27.5% (inactive).

As for `O=S(=O)(Oc1ccc(-c2cn3ccoc3n2)cc1)c1cccc(C(F)(F)F)c1`, the growth is 101% (inactive).

Turning to `CC(Nc1c(C#N)cnc2ccc(-c3cncc(-c4n[nH]c(=O)o4)c3)cc12)c1ccccc1` (stereo not drawn), the growth is 17.6% (inactive).

For the molecule `C#CCN(C)CCCOc1ccc(NC(=O)CCCCCCCCC(=O)NO)cc1Cl`, the growth was 64.3% (inactive).

`CCCc1cc2cc(-n3nc(CC)c4c3CC(C)(C)CC4=O)cc(NC3CCC(O)CC3)c2c(=O)[nH]1` (stereo not drawn): the growth is 27.8% (inactive).

With `O=C(CN1CCN(c2cc(=O)[nH]c3ccc(F)cc23)CC1)N(c1ccccc1)c1ccccc1`, the growth was 107% (inactive).

Consider `CN1CCN(c2ccc(Nc3nc(NCCCNS(=O)(=O)c4cccc(F)c4)c4sccc4n3)cc2)CC1`, for which the growth is 6.85% (active).

Take `COc1ccc(C(=NNS(=O)(=O)c2ccc(C)cc2)c2ccccc2)cc1OC`: the growth is 96.1% (inactive).

As to `COc1ccc(/C=N/NC(=O)c2c(N)nn(C)c2Nc2ccccc2)cc1Oc1ccccc1`, the growth is 93.6% (inactive).

As for `C#C[C@]1(O)CC[C@H]2[C@@H]3CC=C4c5sc(NCc6ccccc6)nc5CC[C@]4(C)[C@H]3CC[C@@]21C`, the growth was 23.4% (inactive).

With `Cc1cc(NS(=O)(=O)c2ccc(NC(=O)CSc3nc4ccccc4c(=O)n3-c3ccccc3)cc2)no1`, the growth was 100% (inactive).

As for `CC(C)NC(=O)c1cc(-c2ccc(NC(=O)Nc3ccc(F)c(C(F)(F)F)c3)cc2)nc2cccnc12`, the growth is 87.8% (inactive).

`CCOC(=O)c1cccnc1Nc1ccc(NC(=O)Nc2ccc(Cl)c(C(F)(F)F)c2)cc1`: the growth was 30.1% (inactive).

On to `O=C(CSc1nc2ccccc2c(=O)n1-c1ccc(S(=O)(=O)Nc2ccc(Cl)nn2)cc1)Nc1ccc(S(=O)(=O)Nc2ccc(Cl)nn2)cc1`, for which the growth was 102% (inactive).

`COc1cc(-c2nc(-c3ccccc3)[nH]c2-c2ccnc(NCCCNS(=O)(=O)c3ccc(C(F)(F)F)cc3)n2)ccc1Cl`: the growth is 40.7% (inactive) and 39.8% (inactive).

For the molecule `Cc1csc(/N=C(N)/N=C(\N)c2cccc(C#N)c2)n1`, the growth was 64.7% (inactive).

As to `CC[C@]12C=CCN3CC[C@]4(C(=C(C(=O)OC)C1)Nc1cc5c(cc14)[C@@H]1[C@H](O5)[C@@H](O)[C@@]4(CC)CC(C(=O)OC)=C5Nc6cc(O)ccc6[C@@]56CCN1C46)C32` (stereo partly drawn), the growth is 8.74% (active).

Regarding `COc1ccc(OC)c(CCn2cncc2-c2c[nH]c3ccc(Cl)cc23)c1`, the growth was 47.1% (inactive).

`Cc1ccc(-c2cc3nc(C(Cl)Cl)nc(-c4ccc(S(=O)(=O)N(C)C)cc4)n3n2)cc1`: the growth was 83.8% (inactive).

`CC1=C(C)C(=O)C(Nc2cccc(C(=O)OC(C)(C)C)c2)=C(Cl)C1=O`: the growth is 88.5% (inactive).

As to `COC(=O)c1ccc(NC2=C(Cl)C(=O)C(C)=C(C)C2=O)cc1`, the growth was 59.4% (inactive).

As for `Cc1nc(/N=C(N)/N=C(\N)c2cccc(Br)c2)sc1C`, the growth is 47% (inactive).

As to `COC(=O)c1cccc(NC2=C(Cl)C(=O)c3nc(C)ccc3C2=O)c1`, the growth is 106% (inactive).

On to `CN(C)c1ccc(/C=N/Nc2nc(N/N=C/c3ccc(N(C)C)cc3)nc(N3CCCCC3)n2)cc1`, for which the growth was 50% (inactive).

Turning to `OCC(Nc1ncnc2ccc(-c3cnc4cnccn34)cc12)c1ccccc1` (stereo not drawn), the growth is 88.5% (inactive).
